Screening data: PubChem BioAssay, National Center for Advancing Translational Sciences (NCATS)
In the library only some 21% were active in any assay of this set; here they are far more common.
Pf growth 48h: Primary qHTS for delayed death inhibitors of the malarial parasite plastid, 48 hour incubation; P. falciparum luciferase growth in erythrocytes, 48 h; Potency, µM (highest dose often 28.7 µM), without a hit: top-dose activity change, negative = inhibition, usual class: inhibitors; 310,000 tested, 5.9% active; note: potency is the fitted concentration of half-maximal effect; % is set by controls: 0 for no effect and ±100 for the full control effect
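First compound was added to culture medium, then infected red cells at 0.1% parasitemia and 2% hematocrit (final). After incubation at 37 C under 5% CO2, luciferase detection reagent was dispensed and light output recorded.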
Pf growth 96h: Primary qHTS for delayed death inhibitors of the malarial parasite plastid, 96 hour incubation; P. falciparum luciferase reporter growth, 96 h; Potency, µM (series often up to 28.7 µM), inactives show at the top dose activity change, negative = inhibition, actives largely listed as inhibitors; 320,000 tested, 6.9% active; AID 504834, 2011; note: potency is the fitted concentration of half-maximal effect; % is set by controls: 0 for no effect and ±100 for the full control effect
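Delayed-death screen, second-generation endpoint: infected erythrocytes, 2% hematocrit, 0.05% parasitemia final; 96 hours at 37 C, 5% CO2; luciferase detection reagent; luminescence decrease equals reduced growth.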
CHX counter: Cycloheximide Counterscreen for Small Molecule Inhibitors of Shiga Toxin; max response, %; AID 2314, 2010; cell reporter, cycloheximide protein synthesis inhibition counterscreen; 300,000 tested, 12% active; in the data active = max response mostly above about 13%, no sharp cut-off; inactive = mostly below about 14%; note: read at 38.3 µM for the half of the compounds with a filed dose; 0% is about no effect
Shiga toxin inh: A qHTS for Small Molecule Inhibitors of Shiga Toxin. Vero cells, Shiga toxin protein synthesis inhibition reporter. inhibition, % at 38.7 µM. 290,000 tested, 9.2% active. AID 2315, 2010; in the data active = inhibition mostly above about 28%, no sharp cut-off; inactive = mostly below about 43%; note: 0% is about no effect
HCV inh: qHTS Assay for Inhibitors of Hepatitis C Virus (HCV). Potency, µM (titrated, usually from 41.8 µM), without a hit: at the top dose activity change, negative = inhibition, actives largely listed as inhibitors. Huh7.5.1 HCVcc-Cre infection, luciferase reporter, 44 h. 340,000 tested, 3.4% active. AID 651820, 2012; note: potency is the fitted concentration of half-maximal effect; % is set by controls: 0 for no effect and ±100 for the full control effect
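1,000 cells/well; 4 h culture; + compound; + HCVcc-Cre (~0.5 moi); 44 h; luciferase substrate, RT 15 min; read 15 sec.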
HCMV inh: qHTS Assay for inhibitors of the human cytomegalovirus (HCMV) | HFF cells, HCMV-luciferase reporter, 72 h; stronger effect = lower value | 410,000 tested, 4.5% active | activity change, negative = inhibition, % at 57.5 µM | AID 1259415, 2018; in the data active = activity change below about -60%; inconclusive = no clear call, values can overlap the other calls; inactive = above about -39%; note: % is set by controls: 0 for no effect and ±100 for the full control effect
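Inhibition of viral replication was scored as loss of reporter luminescence in HFFs infected with HCMV-luciferase (MOI 1 PFU/cell) for 72 h; compounds tested at 2 doses, normalized to buffer and Salinomycin controls.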
An asterisk follows results filed as active; ? = inconclusive; . = no result given; + = active, no number; ! = a repeat was not active. Unless noted, calls come from the whole dose curve; as a rule, active = well fitted inhibition curve with a large enough effect; inconclusive = small, poorly fitted or top-dose-only effect, or another doubt; inactive = no such curve, though single readings can be large or run the other way.

SMILES	Pf growth 48h	Pf growth 96h	CHX counter	Shiga toxin inh	HCV inh	HCMV inh
CN1CCN(C(=O)/C=C/c2ccc(Cl)c(Cl)c2)CC1	42.3%	0.0%	36.7*	29.8	-7.8%	-18.2
NNC(=O)c1cc(O)c(O)c(O)c1	?	28.7%	-3.3	12.7	23.6%	-27.3
O=C(CNC(=O)c1ccco1)NC1CCCCCC1	47.9%	77.2%	.	.	0.0%	12.9
CC(C)(C)c1cc(C(=O)NNC(=O)Nc2ccccc2)n(Cc2ccccc2)n1	5.22µM*	9.28µM*	0.3	-1.9	-24.3%	-7.1
Cc1cc(C)cc(NC(=O)c2ccc([N+](=O)[O-])o2)c1	13.1µM*	?	34.0*	35.3*	?	-34.2
CCOCCCNC(=O)C(NC(=O)c1ccc(NC(C)=O)cc1)c1ccc(C)cc1 (centres undefined)	-3.4%	41.4%	5.0	-10.2	3.9%	26.5
O=c1c2ccccc2cnn1CCOc1cccc(Br)c1	?	9.28µM*	51.4*	120.0*	?	28.8
Cc1ccc(NC(=O)C2COc3ccccc3O2)cc1C (centres undefined)	98.1%	?	25.7*	.	9.9%	.
CCOc1ccc(NS(=O)(=O)c2ccc(C(=O)N(CC)CC(=O)NCc3cccs3)cc2)cc1	-16.2%	22.9%	-2.2	8.8	-21.0%	16.6
COCCNC(=O)c1cnn2c1NC(c1ccco1)CC2C(F)(F)F (centres undefined)	10.6%	6.3%	-1.3	7.4	9.5%	-25.5
CC(=O)C(C)Oc1ccc2c3c(c(=O)oc2c1)CCCCC3 (centres undefined)	73.1%	.	49.7*	82.6*	35.5µM*	3.9
CC(C)(C)c1ccc(C(=O)NNC(=S)NC(=O)c2cccnc2)cc1	13.1µM*	?	23.8*	52.8*	?	?
CCOc1ccc(NC(=O)c2cn3c4c(ccc(Cl)c4c2=O)OC(C)C3)cc1 (centres undefined)	.	.	.	.	.	7.1
COc1ccccc1C(=O)NC(CCSC)C(=O)N1CCC(Cc2ccccc2)CC1 (centres undefined)	14.7µM*	?	.	.	?	-16.5
Cc1ccc(CNC(=O)CN2CCN(Cc3ccc(F)cc3)C2=O)cc1	.	.	.	.	.	-6.2
O=C(Cn1nnc(-c2cccs2)n1)NCc1cccs1	11.9%	10.2%	64.8*	11.0	14.0%	46.0
COc1ccc(-n2c(=O)c3c(c4cc(OC)ccc4n3C)n(CC(=O)NCC3CCCO3)c2=O)cc1 (centres undefined)	.	.	.	.	.	15.8
CCN(C)C(=O)C1=CN2CCN(Cc3ccccc3C(F)(F)F)C(=O)N=C2O1	.	.	.	.	.	14.3
Cc1ccc(NC(=O)Cn2cccc2)cc1	25.3%	22.2%	5.4	20.3	4.3%	11.0
O=C(CNc1cccc(F)c1)N1CCc2ccccc2C1	.	114.6%	61.9*	125.8*	-3.5%	91.9
CCN(C(=O)c1ccc2c(c1)OCO2)C1CCS(=O)(=O)C1 (centres undefined)	1.6%	29.2%	.	.	2.1%	-10.1
CC(C)(C)c1ccc(C(=O)NC(=S)NCc2cccnc2)cc1	23.5%	-16.6%	45.3*	+	22.4µM*	-77.9*
O=C(Nc1cccc(O)c1)N1CCOCC1	39.7%	11.7µM*	5.7	20.6	4.3%	-22.8
O=S(=O)(NC1CCCC1)c1ccccc1Br	20.2%	24.3%	-4.1	-7.7	18.9%	-97.4*
O=C(c1[nH]nc2c1CCc1ccccc1-2)N1CCN(Cc2ccc3c(c2)OCO3)CC1	8.28µM*	?	15.0	-7.0	?	.
CC1C(=O)N2CCCc3cc(S(=O)(=O)N4CCN(c5ccccc5F)CC4)cc1c32 (centres undefined)	11.7µM*	20.3%	1.2	-2.8	?	?
COc1ccc(-c2nnc(NC(=O)c3ccco3)s2)cc1	80.5%	9.4%	27.1*	53.2	2.2%	70.9
Cc1ccc(O)c(/C=N/NC(=O)Cc2ccc(Cl)cc2)c1	?	0.0%	-2.8	-2.7	?	-99.4*
